# This is a sample that favours compounds with a hit; in the whole collection about 2.3% have one here.
# Gli-Sufu block: Gli-Sufu pathway antagonism; AID 588413; actives 0.74% (n = 340,000); inhibition, % at 5 µM; Sufu-KO-LIGHT fibroblasts, Gli luciferase reporter luminescence;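 active = inhibition above about 55%, limit read from the data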
# 697 NFkB inh: inhibitors of the PMA/ionomycin-induced NF-kB reporter in 697 B cells; 697 B-cell NF-kB luciferase reporter, 16 h; actives 0.33% (n = 330,000); inhibition, % at 4 µM; in the data active = inhibition above about 35%
# EBV LMP1 NFkB: reduces LMP1-driven NF-kappaB luciferase signal. LMP1-induced NF-kappaB luciferase reporter cells, luminescence. inhibition, % at 12.5 µM. actives 0.69% (n = 350,000). AID 504558; in the data active = inhibition above about 41%
# Jurkat NFkB inh: lowers PMA/ionomycin-induced NF-kB signal in Jurkat cells; PMA/ionomycin-induced NF-kB luciferase reporter, luminescence; inhibition, % at 4 µM; actives 0.53% (n = 330,000); AID 435003; in the data active = inhibition above about 50%
# Shn3 inh set2: inhibitors of Schnurri-3 3'UTR reporter in osteoblasts; Clone20 osteoblast Shn3 3'UTR firefly luciferase, 24 h; inhibition, % at 12.5 µM; actives 0.52% (n = 360,000); AID 588674;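 active = mean inhibition of at least 75% with every replicate also reaching 75%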
# MITF TRPM1 inh: reduces MITF-dependent TRPM1 promoter luciferase signal; SK-MEL-5 TRPM1 promoter luciferase, 24 h; inhibition, % at 12.5 µM; actives 0.83% (n = 330,000); AID 488899;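 active = mean inhibition across replicates of 60% or more, whatever share of single replicates reaches that level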
# Jurkat NFkB conf: inhibitors of the PMA/ionomycin-induced NF-kB reporter in Jurkat cells, retest | shares compounds with Jurkat NFkB inh | Jurkat NF-kB luciferase, 16 h | inhibition, % at 4 µM | actives 27% (n = 2,700);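 active = inhibition reaching about 45% at 4 µM in either replicate, limit read from the data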
# Numbers stand for hits; 0 = inactive; - = not tested or not shown.
SMILES,Gli-Sufu block,697 NFkB inh,EBV LMP1 NFkB,Jurkat NFkB inh,Shn3 inh set2,MITF TRPM1 inh,Jurkat NFkB conf
Cc1ccc2nc(NC(=O)c3ccc(Cl)s3)sc2c1,0,0,0,0,0,0,0
COc1cc(C(=O)Nc2ccc3c(c2)ncn3C)cc(OC)c1OC,-,0,0,52.4,0,0,0
Cc1ccccc1N1CCN(C2=NC(=O)/C(=C\c3cccs3)S2)CC1,0,0,0,0,0,0,-
COc1cccc(N2CCN(C(=O)c3ccc(CS(=O)c4ccc(C)cc4)o3)CC2)c1 (configuration not stated),0,0,0,53.5,0,0,0
Nc1ccc(-c2nc3cc([N+](=O)[O-])ccc3o2)cc1,0,0,0,0,0,0,0
Cc1sc(NC(=O)CSc2nc(O)cc(=O)[nH]2)nc1-c1ccccc1,0,0,0,0,0,0,-
CCOc1ccc(-n2nc3cc(C)c(N)cc3n2)cc1,0,0,0,0,0,0,0
O=C(/C=C/c1ccccc1Cl)Nc1ccc(-c2nnc3n2CCCCC3)cc1,0,0,0,0,0,0,-
Cc1ccc(NC(=O)Nc2ccnc(-c3cccnc3)n2)cc1,0,0,0,62.4,0,0,46.8
Cc1cc(C(=O)CSc2nnc(N)s2)c(C)n1Cc1cccs1,0,0,0,0,0,0,0
COc1cccc2sc3ccc(C#CC4(O)CCCCC4)cc3c(=O)c12,0,0,0,0,0,0,0
COc1ccc2[nH]c3c(c2c1)CCNC3C1CC=C(C)CC1 (configuration not stated),0,0,0,58.0,0,0,0
O=C(COC(=O)c1ccc(OC(F)(F)F)cc1)Nc1ncccn1,0,0,0,0,0,0,-
Cc1cc(C)nc(/N=C(\N)Nc2ccc(OCc3ccccc3)cc2)n1,0,0,0,51,0,0,0
COc1ccc(OCCN2CCN(C(=O)c3ccc(OC)cc3)CC2)cc1,0,0,0,0,0,0,-
CN1/C(=C\C(=O)Nc2ccc(Br)cc2)C(C)(C)c2ccccc21,0,0,0,0,0,0,-
CC(C)Cn1c(-c2ccccc2)nc2ccccc2c1=O,0,0,0,0,0,0,-
CC(C)(C)N1CC(C(=O)O)CC1=O (configuration not stated),0,0,0,0,0,0,-
Cc1ccc(-c2onc3ccc(C(=O)O)cc23)cc1,0,0,0,51.7,0,-,0
CCCCn1c(=O)[nH]c(=O)c2c1ncn2Cc1ccco1,0,0,0,0,0,0,-
O=C(O)CCCCCN1C(=O)/C(=C/c2cn(-c3ccccc3)nc2-c2cccs2)SC1=S,0,-,0,-,0,0,-
Cn1nc(-c2ccccn2)nc2c(=O)n(C)c(=O)nc1-2,0,0,0,56.5,97.6,103.8,94.8
Cc1ccnc(NC(=O)c2oc3ccccc3c2C)c1,0,0,0,0,0,0,0
O=C(Nc1ccncc1)c1ccc(Cl)c(S(=O)(=O)N2CCc3ccccc32)c1,0,0,0,60,89,0,79
CCN1CCSc2ccc(C(=O)NCc3cccc(Br)c3)cc21,0,0,0,0,0,0,-
SMILES,Gli-Sufu block,697 NFkB inh,EBV LMP1 NFkB,Jurkat NFkB inh,Shn3 inh set2,MITF TRPM1 inh,Jurkat NFkB conf
Cc1cccc(CN2CCN(Cc3ccc(-n4cccn4)cc3)CC2CCO)n1 (configuration not stated),0,0,0,0,0,0,-
COc1cccc(C2/C(=C(\O)c3ccc4c(c3)OCCO4)C(=O)C(=O)N2CC2CCCO2)c1 (configuration not stated),0,0,0,0,0,0,-
CCCC(C)NC(=O)COC(=O)c1ccc(Cl)c(S(N)(=O)=O)c1 (configuration not stated),0,0,0,0,0,0,-
Cc1ccc(/C=N/NC(=O)C2COc3ccccc3O2)s1 (configuration not stated),0,0,0,59,0,0,48
CCOc1ccc(S(=O)(=O)NCc2ccccn2)cc1NC(=O)c1ccccc1,0,0,0,53,0,0,46
Cc1occc1C(=O)N/N=C/c1ccc(OCc2ccccc2)cc1,0,0,0,0,0,0,-
O=C(NC1CCCCC1)c1ccc(-c2cccc([N+](=O)[O-])c2)o1,0,0,0,0,0,0,0
CCCCN(CCCC)C(=O)c1cn(CC)c2cc(N3CCN(C)CC3)c(F)cc2c1=O,0,0,0,0,0,0,-
COc1ccc(C2=NN(C(C#N)c3ccc(OC)c(OC)c3)C(c3ccccc3)C2)cc1 (configuration not stated),0,0,0,0,0,0,0
Cc1nc(-c2cccc(NS(=O)(=O)c3ccccc3)c2)cs1,0,0,0,0,0,0,-
COc1ccc(OC)c(-c2csc(NC(=O)Cc3ccc(OC)c(OC)c3)n2)c1,0,0,0,0,0,0,-
CC1CC(C)CN(S(=O)(=O)c2ccc(NC(=O)c3ccc(=O)[nH]c3)cc2)C1 (configuration not stated),0,0,0,53.6,0,0,49.2
O=C(NC1CCCCC1)c1ccc(-c2ccccc2F)o1,0,0,0,0,0,0,0
O=C(Nc1nc2ccccc2[nH]1)c1cc2ccccc2o1,0,0,0,0,0,0,0
O=C(Nc1ccccc1N1CCCCC1)c1ccc(-c2ccc(Cl)cc2)o1,0,0,0,54.0,0,0,0
Cc1cccc(OCC(=O)N2CCOCC2)c1,0,0,0,0,0,0,-
O=C(CNC(=O)c1ccc2c(c1)S(=O)(=O)N=C1CCCCCN12)Nc1ccc(F)c(F)c1,0,0,0,0,0,0,-
CCCCNC(=O)N(O)C1N(/N=C/c2cccs2)C(=S)SC1(C)C (configuration not stated),0,0,0,0,0,0,-
Cc1nc2ccccc2c(=O)n1-c1cccc(NS(=O)(=O)c2ccccc2)c1,0,0,0,0,0,0,-
CC(=O)c1ccccc1NC(=O)CSc1nc2ccccc2c(=O)n1CCCN1CCOCC1,0,0,0,0,0,0,-
COc1ccc2oc(C(=O)Nc3nc4ccccc4[nH]3)c(C)c2c1,0,0,0,0,0,0,0
CC(Oc1ccc(Br)cc1Cl)C(=O)Nc1ccncc1 (configuration not stated),0,0,0,53.3,0,0,0
CCOc1cc(CNCCc2ccc(S(N)(=O)=O)cc2)ccc1OCc1ccc(Cl)cc1,0,0,0,54.1,90.5,91.9,0
COc1cccc(CNCc2cccc(Br)c2)c1OC,0,0,0,0,0,0,-
Cc1ccsc1C(=O)Nc1nc2ccccc2[nH]1,0,0,0,0,0,0,0
SMILES,Gli-Sufu block,697 NFkB inh,EBV LMP1 NFkB,Jurkat NFkB inh,Shn3 inh set2,MITF TRPM1 inh,Jurkat NFkB conf
O=C(Nc1ccc(N2CCCCC2)cc1)c1ccccn1,64.4,0,75.4,66.7,0,82.2,68.9
CS(=O)(=O)c1nc([N+](=O)[O-])nn1CCCc1ccccc1,0,0,0,0,0,0,-
Cn1c(SC2=CS(=O)(=O)c3ccccc32)nc2ccccc21,0,0,0,73.9,0,65.1,0
COC(=O)c1ccc(/C=C/C(=O)c2ccc(OC)c(OC)c2)cc1,0,0,0,0,0,0,-
COc1cccc2sc3ccc(C#Cc4ccc(N)cc4)cc3c(=O)c12,0,0,0,0,0,0,-
Oc1ccc2ccccc2c1/C=N/Nc1nnc(-c2ncc[nH]2)c2ccccc12,63,0,59,71,92,0,77

# Bioassay records deposited in PubChem BioAssay by several laboratories.
